This passage reports composite z-score and z-score results from PubChem BioAssay.

The subject of experiment [1] is Plasmodium falciparum Sir2 (PF13_0152, Sir2A). Description: pfSir2 binders on small-molecule microarrays, primary screen, biochemical, small-molecule microarray, 635 nm fluorescence (AID 1098).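 Further: score merges spot fluorescence intensity with its signal-to-noise ratio.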 The conditions noted are these: small-molecule microarray binding, fluorescence 635 nm; higher = more signal.
Experiment [2] can be described thus: small-molecule microarray binders of probe aDKK1, primary screen, biochemical, biotinylated probe, 635/667 nm fluorescence (AID 1099).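 Further: score merges 667nm spot fluorescence with signal to noise across triplicate slides.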 To be noted: higher = more signal.
Experiment [3] is described as follows: small-molecule microarray binders of probe aCHRDL2, primary screen, biochemical, biotinylated probe, 635/667 nm fluorescence (AID 1100). The conditions noted are these: higher = more signal.
The nature of experiment [4]: splicing luciferase reporter signal modulators, primary screen, spliceosome inhibition project, cell-based, HEK293, splice +/- reporter (AID 1101).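 Further: HEK293 cells carrying a splicing-competent luciferase reporter gene; test concentration not given here.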 To be noted: luminescence, 24 h, higher = more signal, called active from +8 up or from −8 down. On the technique in general: Reporter assays use an easily measured gene product as a stand-in for the process of interest.
Experiment [5] concerns the target Fibroblast growth factor 10 (Homo sapiens) (UniProt O15520). Description: FGF10 binders on small-molecule microarrays, primary screen, biochemical, small-molecule microarray, 635 nm fluorescence (AID 1102). The conditions noted are these: FGF10 binding, fluorescence 635 nm, higher = more signal.
For experiment [6], the system named is glycogen synthase kinase-3 (GSK3A per assay name; protocol says GSK3B). Description: GSK3 binders on small-molecule microarrays, primary screen, biochemical, small-molecule microarray, 635 nm fluorescence, GSK3A (AID 1103). Further: the record names both GSK3A and GSK3B. To be noted: small-molecule microarray binding, fluorescence 635 nm; higher = more signal.
Experiment [7] addresses Epidermal growth factor receptor (Homo sapiens) (UniProt P00533). As to the kind of experiment: EGFR binders on small-molecule microarrays, primary screen, biochemical, small-molecule microarray, 635 nm fluorescence (AID 1104).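 Further: score merges 667 nm emission intensity with spot signal to noise over triplicate slides.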 To be noted: EGFR binding, higher = more signal.
Experiment [8] deals with Follistatin-related protein 3 (Homo sapiens) (UniProt O95633). As to the kind of experiment: FSTL3 binders on small-molecule microarrays, primary screen, biochemical, small-molecule microarray, 635 nm fluorescence (AID 1105).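 Further: score merges emission near 667 nm and signal to noise per printed spot across three slides.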 The conditions noted are these: FSTL3 binding, higher = more signal.
Sequence of Follistatin-related protein 3 (Homo sapiens) (O95633 whole entry, looked up): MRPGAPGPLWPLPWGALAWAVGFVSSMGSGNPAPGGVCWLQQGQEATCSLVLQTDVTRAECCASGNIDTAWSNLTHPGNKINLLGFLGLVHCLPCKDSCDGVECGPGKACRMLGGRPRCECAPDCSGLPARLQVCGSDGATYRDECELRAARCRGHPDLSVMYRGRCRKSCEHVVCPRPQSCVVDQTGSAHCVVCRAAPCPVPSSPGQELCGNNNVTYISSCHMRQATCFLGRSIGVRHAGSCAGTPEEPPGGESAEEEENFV
Experiment [9] addresses Dickkopf-related protein 1 (Homo sapiens) (UniProt O94907). Description: DKK1 binders on small-molecule microarrays, primary screen, biochemical, small-molecule microarray, 635 nm fluorescence scan (AID 1106).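 Further: score merges emission near 667 nm with signal to noise over three replicate slides.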 To be noted: DKK1 binding, higher = more signal.
Experiment [10] concerns Inhibin beta A chain (activin A). As to the kind of experiment: INHBA (activin A) binders on microarrays, primary screen, biochemical, small-molecule microarray, 635 nm fluorescence scan (AID 1107).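 Further: mouse activin A protein probed at 4.33 µg/mL on printed slides; score merges bound-protein fluorescence near 667 nm with spot signal-to-noise.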 To be noted: small-molecule microarray binding, higher = more signal.
The test system of experiment [11] is Human papillomavirus type 1a protein E7 (residues 44-93). Description: HPV1a E7 fragment binders on microarrays, primary screen, biochemical, small-molecule microarray, residues 44-93, 635 nm fluorescence (AID 1108).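 Further: E7 fragment applied at 1 µg/mL in TBST for 1 h at 4 C; score combines spot fluorescence with its signal to noise ratio.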 The conditions noted are these: small-molecule microarray binding, fluorescence 635 nm; higher = more signal.
Experiment [12] in a line: modulators of HCV replicon luciferase signal, primary screen, HCV replication inhibitor project, Huh7 cells, luciferase reporter (AID 1109).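 Further: huh7 hepatoma cells harbouring a luciferase neomycin HCV replicon reporter; luciferase luminescence as measure of HCV replicon replication; test concentration not given here.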 To be noted: 48 h, higher = more signal. Background: A replicon is a self-replicating genome or part of one, used to study replication in cells.
Experiment [13] addresses Left-right determination factor 2 (Homo sapiens) (UniProt O00292). Description: LEFTY2 binders on small-molecule microarrays, primary screen, biochemical, small-molecule microarray, 635 nm fluorescence scan (AID 1110). The conditions noted are these: LEFTY2 binding, higher = more signal.
Experiment [14] concerns the target Calmodulin-1 (Homo sapiens) (UniProt P0DP23). Description: CALM1 binders on microarrays, EGTA buffer, profiling panel, biochemical, small-molecule microarray, Cy5-labelled CALM1 (AID 1111).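 Further: labelled calmodulin applied in Tris saline Tween buffer holding calcium plus EGTA and DTT.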 To be noted: Cy5-CALM1 binding fluorescence, higher = more signal.
For experiment [15] the target is unchanged. Description: calcium-bound CALM1 binders on microarrays, profiling panel, artefact control for SMM control-protein annotation, biochemical, small-molecule microarray, Cy5-labelled CALM1, plus calcium (AID 1112).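 Further: score merges spot fluorescence with signal to noise from triplicate slides.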 To be noted: Cy5-CALM1 binding fluorescence, higher = more signal.
Experiment [16] in a line: small-molecule microarray binders of probe aWnt5a, primary screen, biochemical, biotinylated probe, 635/667 nm fluorescence (AID 1113).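 Further: score merges 667 nm fluorescence intensity with signal-to-noise per printed feature.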 The conditions noted are these: higher = more signal.
The nature of experiment [17]: small-molecule microarray binders of probe aShh, primary screen, biochemical, biotinylated probe, 635/667 nm fluorescence (AID 1114).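 Further: probe is biotin-labelled aShh protein from a stem cell growth factor screen; measures binding of labelled protein to compounds printed on the slide; score merges feature fluorescence at 667 nm with signal-to-noise.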 The conditions noted are these: higher = more signal.
The nature of experiment [18]: small-molecule microarray binders of probe aNog, primary screen, biochemical, biotinylated probe, 635/667 nm fluorescence (AID 1115).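 Further: probe is biotinylated aNog protein used at 0.15 µg/mL for 1 h at 4 C; z-score combines 667 nm fluorescence of each spot with its signal to noise.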 The conditions noted are these: higher = more signal.
Experiment [19] has as its target Torsin-1A-interacting protein 1 (Homo sapiens) (UniProt Q5JTV8). Description: LAP1 binders from COS7 cell lysate, primary screen, small-molecule microarray, 635/667 nm fluorescence (AID 1116). To be noted: COS7-hLAP1 lysate binding, 635 nm fluorescence, higher = more signal.
For experiment [20], the target named is Alpha-bungarotoxin (Bungarus multicinctus) (UniProt P60615). As to the kind of experiment: alpha-bungarotoxin binders on microarray, profiling panel, artefact control for SMM control protein annotation, biochemical, small-molecule microarray, Alexa647 label, 635/667 nm fluorescence (AID 1117). To be noted: alpha-BTX-A647 binding fluorescence, higher = more signal.
Sequence of Alpha-bungarotoxin (Bungarus multicinctus) (P60615 whole entry, looked up): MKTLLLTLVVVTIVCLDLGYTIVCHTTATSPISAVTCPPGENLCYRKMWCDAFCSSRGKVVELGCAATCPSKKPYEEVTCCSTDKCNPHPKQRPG

SMILES strings stand for the structures. Calls of active or inactive are those of the source.

Sequence of Torsin-1A-interacting protein 1 (Homo sapiens) (Q5JTV8 whole entry, looked up): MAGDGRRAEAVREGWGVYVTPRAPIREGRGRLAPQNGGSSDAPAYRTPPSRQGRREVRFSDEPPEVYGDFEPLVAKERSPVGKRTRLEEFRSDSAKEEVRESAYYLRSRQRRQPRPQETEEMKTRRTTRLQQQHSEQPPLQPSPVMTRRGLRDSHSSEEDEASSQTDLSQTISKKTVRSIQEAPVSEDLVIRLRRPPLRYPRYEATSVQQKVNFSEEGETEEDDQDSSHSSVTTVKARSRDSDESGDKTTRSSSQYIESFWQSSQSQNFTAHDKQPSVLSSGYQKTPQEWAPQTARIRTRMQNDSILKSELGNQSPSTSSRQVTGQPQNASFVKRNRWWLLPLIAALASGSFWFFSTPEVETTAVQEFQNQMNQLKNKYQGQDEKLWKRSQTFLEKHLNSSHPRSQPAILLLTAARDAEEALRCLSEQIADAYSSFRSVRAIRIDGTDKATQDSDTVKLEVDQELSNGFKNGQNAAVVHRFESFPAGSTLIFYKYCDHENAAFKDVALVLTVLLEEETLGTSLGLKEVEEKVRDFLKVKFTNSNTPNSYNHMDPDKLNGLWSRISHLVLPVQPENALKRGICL
Sequence of Left-right determination factor 2 (Homo sapiens) (O00292 whole entry, looked up): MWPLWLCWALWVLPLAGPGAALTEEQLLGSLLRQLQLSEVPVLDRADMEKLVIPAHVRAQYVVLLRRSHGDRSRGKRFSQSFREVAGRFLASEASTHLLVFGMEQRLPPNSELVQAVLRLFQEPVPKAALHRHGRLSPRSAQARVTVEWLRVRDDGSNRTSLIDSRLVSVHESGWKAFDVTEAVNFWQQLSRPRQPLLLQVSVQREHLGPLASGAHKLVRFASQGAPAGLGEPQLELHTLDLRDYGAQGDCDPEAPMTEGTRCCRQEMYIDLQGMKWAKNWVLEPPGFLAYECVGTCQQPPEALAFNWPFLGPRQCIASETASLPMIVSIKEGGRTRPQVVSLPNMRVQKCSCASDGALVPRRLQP
Sequence of Epidermal growth factor receptor (Homo sapiens) (P00533 whole entry, looked up): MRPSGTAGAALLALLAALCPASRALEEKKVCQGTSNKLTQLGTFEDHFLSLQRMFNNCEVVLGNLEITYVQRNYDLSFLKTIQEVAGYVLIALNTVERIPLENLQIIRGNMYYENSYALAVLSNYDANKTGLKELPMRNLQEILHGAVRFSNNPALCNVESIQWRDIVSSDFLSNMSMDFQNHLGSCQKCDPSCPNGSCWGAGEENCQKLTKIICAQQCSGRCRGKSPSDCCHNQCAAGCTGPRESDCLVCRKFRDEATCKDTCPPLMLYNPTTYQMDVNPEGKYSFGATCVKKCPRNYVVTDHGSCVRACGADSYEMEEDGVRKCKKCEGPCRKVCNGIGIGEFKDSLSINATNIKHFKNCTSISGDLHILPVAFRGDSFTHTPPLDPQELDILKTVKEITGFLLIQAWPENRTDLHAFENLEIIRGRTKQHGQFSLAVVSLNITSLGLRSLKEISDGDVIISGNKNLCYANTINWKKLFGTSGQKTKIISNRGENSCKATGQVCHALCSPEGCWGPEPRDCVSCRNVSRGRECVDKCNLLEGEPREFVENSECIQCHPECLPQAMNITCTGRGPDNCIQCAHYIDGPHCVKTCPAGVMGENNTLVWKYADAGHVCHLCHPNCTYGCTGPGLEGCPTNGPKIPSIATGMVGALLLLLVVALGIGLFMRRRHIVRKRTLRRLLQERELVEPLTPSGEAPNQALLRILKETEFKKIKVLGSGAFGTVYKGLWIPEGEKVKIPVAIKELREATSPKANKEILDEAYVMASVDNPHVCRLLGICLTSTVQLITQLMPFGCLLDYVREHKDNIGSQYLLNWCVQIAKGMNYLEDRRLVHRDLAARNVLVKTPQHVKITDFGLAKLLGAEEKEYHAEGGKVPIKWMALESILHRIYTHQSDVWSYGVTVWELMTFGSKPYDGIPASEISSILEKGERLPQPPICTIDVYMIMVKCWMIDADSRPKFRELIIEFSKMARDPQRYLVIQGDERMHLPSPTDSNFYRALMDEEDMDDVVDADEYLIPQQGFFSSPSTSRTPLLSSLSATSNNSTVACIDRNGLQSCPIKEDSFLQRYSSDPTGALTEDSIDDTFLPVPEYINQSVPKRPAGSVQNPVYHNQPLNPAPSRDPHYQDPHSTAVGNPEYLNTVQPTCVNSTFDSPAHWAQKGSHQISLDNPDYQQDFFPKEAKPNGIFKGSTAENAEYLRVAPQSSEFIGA
Sequence of Dickkopf-related protein 1 (Homo sapiens) (O94907 whole entry, looked up): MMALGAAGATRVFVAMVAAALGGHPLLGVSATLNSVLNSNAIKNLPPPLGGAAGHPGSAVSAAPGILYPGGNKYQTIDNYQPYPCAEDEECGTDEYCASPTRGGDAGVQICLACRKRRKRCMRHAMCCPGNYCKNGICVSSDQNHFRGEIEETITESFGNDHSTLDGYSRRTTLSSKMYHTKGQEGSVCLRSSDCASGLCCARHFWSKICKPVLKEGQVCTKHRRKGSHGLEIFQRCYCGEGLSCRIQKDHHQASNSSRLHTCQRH
Sequence of Fibroblast growth factor 10 (Homo sapiens) (O15520 whole entry, looked up): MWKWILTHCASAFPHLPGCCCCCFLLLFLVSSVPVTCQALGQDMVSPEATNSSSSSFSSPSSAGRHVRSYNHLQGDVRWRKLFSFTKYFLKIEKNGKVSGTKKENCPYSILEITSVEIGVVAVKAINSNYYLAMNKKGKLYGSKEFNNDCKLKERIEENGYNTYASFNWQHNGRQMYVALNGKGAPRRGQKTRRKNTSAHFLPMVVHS

For `O=C1N(Cc2ccccc2)Cc2ccccc2C[C@@]12COC(c1ccc(OCCCO)cc1)=N2`, the composite z-score in experiment [1] is 0.631; in [2], 1.02; in experiment [3] it was 1.27; in [5], 0.334; in experiment [6], 1.27; in experiment [7], -0.622. Moreover, the composite z-score in experiment [8] was 0.288; in [9], 0.306; in [10] it was 1.4; in [11] it was 1.19; in experiment [13], -0.0607; in [14], 0.273. Also, the composite z-score in experiment [15] was 0.519; in experiment [16], -0.043; in experiment [17] it was 0.0287; in experiment [18] it was 1.09; in [19], 0.724; in experiment [20] it was 0.491. In addition, the results for the z-score in experiment [4] and in experiment [12] were 6.28 (inactive) and -3.52, respectively.
Turning to `COc1cc2c(cc1OC)CN(C(=O)[C@@H]1[C@H]3C(=O)O[C@H](c4ccccc4)[C@H](c4ccccc4)N3[C@H](c3ccc(O)cc3)[C@@]13C(=O)Nc1ccc(C#CC4=CCCCC4)cc13)CC2`, the composite z-score is 1.39 in experiment [1]; 0.716 in experiment [2]; 0.586 in experiment [3]; 0.975 in experiment [5]; 1.28 in [6]; 0.452 in experiment [7]. The composite z-score amounted to 1.03 in experiment [8]; 0.453 in experiment [9]; 0.475 in [10]; 0.244 in [11]; 0.512 in experiment [13]; 1.07 in experiment [14]. The composite z-score was 0.319 in [15]; 0.0044 in [16]; -0.011 in [17]; 0.14 in experiment [18]; 0.635 in experiment [19]; 0.891 in [20]. Further, the z-score in experiment [4] is -0.101 (inactive); in [12], -1.49.
Consider `CCOC(=O)C=C1C[C@@H](c2cccc([N+](=O)[O-])c2)O[C@@H](c2cccc([N+](=O)[O-])c2)O1`, for which the composite z-score in experiment [1] came to 0.765; in experiment [2] it was 1.15; in [3], 0.895; in [5] it was 0.567; in [6] it was 1.27; in experiment [7] it was 0.46. The composite z-score in [8] was found to be 0.747; in [9], 0.514; in experiment [10], 0.594; in experiment [11], 0.478; in experiment [13], 0.584; in experiment [14], 1.68. For the same compound, the composite z-score in [15] came to 0.966; in experiment [16], 0.0289; in experiment [17], 0.317; in [18] it was 1.64; in [19], 0.785; in experiment [20] it was 1.05. Moreover, the z-score was 0.435 (inactive) in [4] and -1.96 in [12].
For `COc1ccc(-c2cc3c(c(CCc4ccccc4)n2)[Si](C(C)C)(C(C)C)O[C@H]3c2ccccc2)cn1`, the composite z-score in [1] was -0.576; in [2], 0.0477; in [3] it was -0.12; in experiment [5], 0.332; in experiment [6] it was -0.237; in experiment [7], -0.0109. The composite z-score was 0.362 in experiment [8]; -0.0079 in experiment [9]; 0.343 in [10]; -0.38 in [11]; 0.0069 in experiment [13]; -0.0526 in experiment [14]. In addition, the composite z-score in experiment [15] was -0.517; in [16] it was -0.12; in experiment [17], -0.0192; in [18], -0.158; in experiment [19] it was -0.309; in experiment [20], 0.31. Also, the z-score in experiment [4] is -0.879 (inactive); in experiment [12] it was -1.8.
As to `O=C(NCC(F)(F)F)[C@@H]1c2ccccc2C(=O)N(Cc2cc(C(F)(F)F)cc(C(F)(F)F)c2)[C@H]1c1ccc(CO)cc1`, the composite z-score is 1.78 in [1]; -0.207 in [2]; 0.272 in experiment [3]; 0.728 in experiment [5]; -0.137 in experiment [6]; -0.284 in experiment [7]. The composite z-score in experiment [8] was -0.145; in experiment [9], 0.382; in experiment [10] it was 0.0807; in experiment [11], 0.236; in experiment [13], -0.244; in [14] it was -0.0722. Further, the composite z-score was 0.122 in [15]; 0.0377 in experiment [16]; -0.0035 in experiment [17]; -0.103 in [18]; 0.653 in [19]; 0.0956 in experiment [20]. Moreover, the z-score in experiment [4] was 0.245 (inactive); in [12], -1.04.
